The test system of one assay is MCC-13. Kind of assay: qHTS assay to identify novel small-molecules to repurpose for Merkel cell carcinoma treatment (AID 1296009). Further: nearly all actives have a fitted effect of over 60% in size. The conditions noted are these: MCC and control cell lines, CellTiter-Glo viability, 72 h; series mostly up to 46 µM. The gist of the method: (§1)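 qHTS format: cells treated with library compounds in DMSO across 8 (NPC) or 11 (MIPE) concentrations. Readout after 72 hr at 37 degree celsius was CellTiter-Glo luminescence.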
(In general: In qHTS, concentration-response curves come from the screen itself.)

Another assay deals with MCC-26. The assay is described as above. The note with it: MCC and control cell lines, CellTiter-Glo viability, 72 h; series mostly up to 46 µM. The gist of the method:
as §1

In a further assay the test system is MKL-1. The description is as above. The note with it: MCC and control cell lines, CellTiter-Glo viability, 72 h; series mostly up to 46 µM. The gist of the method:
as §1
A general note: In ATP-based viability assays light output follows the ATP content of the culture.

The test system of another assay is MKL-2. The assay is described as above. The note with it: MCC and control cell lines, CellTiter-Glo viability, 72 h; series mostly up to 46 µM. The gist of the method:
as §1

The subject of a further assay is NIH3T3. The assay is described as above. The conditions noted are these: MCC and control cell lines, CellTiter-Glo viability, 72 h; at 44.8 µM (top of the series) unless noted. The gist of the method: as §1
The subject of the next assay is UISO. The assay is described as above. The conditions noted are these: MCC and control cell lines, CellTiter-Glo viability, 72 h; series mostly up to 46 µM. The gist of the method:
as §1

In the next assay the test system is WaGa. The description is as above. The note with it: MCC and control cell lines, CellTiter-Glo viability, 72 h; series mostly up to 46 µM. The gist of the method:
as §1

The subject of a further assay is C33A. Kind of assay: Primary qHTS to identify gynecologic anti-cancer compounds using libraries of approved drugs and bioactive compounds (AID 1345084). Further: nearly all actives have a fitted effect of over 55% in size. The conditions noted are these: Gynecologic cancer cell panel viability, ATPlite luminescence, 48 h; series mostly up to 57.5 µM. The gist of the method:
(§2)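 Cells, 1,000 per well, plated 16 h, then exposed 48 h at 37 C to compounds. Viability by ATPlite luminescence after 15 min at room temperature.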

The next assay has as its system CAOV3. Described as above. The note with it: Gynecologic cancer cell panel viability, ATPlite luminescence, 48 h; series mostly up to 57.5 µM. The gist of the method: as §2
The subject of the next assay is CASKI. The description is as above. The conditions noted are these: Gynecologic cancer cell panel viability, ATPlite luminescence, 48 h; series mostly up to 57.5 µM. The gist of the method: as §2
The test system of a further assay is Es-2. The assay is described as above. The conditions noted are these: Gynecologic cancer cell panel viability, ATPlite luminescence, 48 h; series mostly up to 57.5 µM. The gist of the method:
as §2

The test system of another assay is HeLa. The assay is described as above. The note with it: Gynecologic cancer cell panel viability, ATPlite luminescence, 48 h; series mostly up to 57.5 µM. The gist of the method: as §2
The next assay concerns Hek293T. Described as above. The conditions noted are these: Gynecologic cancer cell panel viability, ATPlite luminescence, 48 h, control line for the selectivity index; series mostly up to 57.5 µM. The gist of the method: as §2
Another assay deals with JEG-3. The assay is described as above. The conditions noted are these: Gynecologic cancer cell panel viability, ATPlite luminescence, 48 h; series mostly up to 57.5 µM. The gist of the method:
as §2

Another assay deals with OV90. The assay is described as above. The note with it: Gynecologic cancer cell panel viability, ATPlite luminescence, 48 h; series mostly up to 57.5 µM. The gist of the method: as §2
Another assay deals with PA-1. Described as above. The note with it: Gynecologic cancer cell panel viability, ATPlite luminescence, 48 h; series mostly up to 57.5 µM. The gist of the method: as §2
The subject of a further assay is SKOV3. The assay is described as above. The note with it: Gynecologic cancer cell panel viability, ATPlite luminescence, 48 h; series mostly up to 57.5 µM. The gist of the method: as §2
In a further assay the test system is Tov-21-G. Described as above. The conditions noted are these: Gynecologic cancer cell panel viability, ATPlite luminescence, 48 h; series mostly up to 57.5 µM. The gist of the method:
as §2

The next assay deals with Tov112D. Described as above. The conditions noted are these: Gynecologic cancer cell panel viability, ATPlite luminescence, 48 h; series mostly up to 57.5 µM. The gist of the method: as §2
The nature of assay [1]: Drug repurposing screens with cells derived from glioblastoma tumor samples (AID 1345199). Further: nearly all actives have a fitted effect of over 40% in size. Further: potency means the concentration at half of the fitted maximal effect. The note with it: GBM patient neurospheres viability, ATP luminescence, 48 h. The gist of the method: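 Four patient lines of CD133+ GBM neurospheres were screened at several concentrations; hits were retested in those lines plus three slower-growing GBM lines, using 48-hour treatment and ATP-based viability.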

The mark [2] stands for this setting: at 45.9 µM (top of the series), tumour line B.
Where [3] appears, read: at 45.9 µM (top of the series), tumour line D.
Setting [4] is: at 46.1 µM (top of the series), tumour line C.

The structures appear in SMILES notation. Inconclusive results are not listed. A number with no mark means an inactive call. Activity calls are given as the source filed them. The call rests on the fitted dose curve; in most records, active means well fitted curve in the direction sought with a large enough effect; inconclusive means small, poorly fitted or top-dose-only effect, or another doubt; inactive means no such curve, though single readings can be large; an effect the other way counts as inactive or inconclusive.

Our source for the Potency, outcome and activity, negative = cell killing values is PubChem BioAssay (NCATS).
On the % scale 0 is the no-effect control and ±100 the full control effect.

Regarding `C[N+](C)(C)CCOC(=O)CCC(=O)OCC[N+](C)(C)C`, the Potency result in the assay on MCC-13, in the assay with MCC-26, in the assay with MKL-1, in the assay with MKL-2, with UISO and in the assay with WaGa was “inactive” in each case. In addition, the Potency entry in the assay on C33A, with CAOV3, with CASKI, in the assay on Es-2, with HeLa and in the assay with Hek293T was “inactive” in each case. Besides, the Potency result in the assay on JEG-3, in the assay on OV90, with PA-1, in the assay on SKOV3, in the assay on Tov-21-G and with Tov112D was “inactive” throughout. Also, the call in the assay on NIH3T3 was inactive. For the same molecule, the activity, negative = cell killing was 5.74% in assay [1] (setting [2]); -9.68% in assay [1] (setting [3]); -19.2% in assay [1] (at 46 µM (top of the series), tumour line A); 9.88% in assay [1] (setting [4]).

`CNC1(C)C2CCC(C2)C1(C)C` (configuration not stated): the Potency result in the assay on MCC-13, in the assay on MCC-26, in the assay on MKL-1, in the assay on MKL-2, with UISO and in the assay on WaGa was “inactive” in each case. The Potency entry with C33A, in the assay with CAOV3, in the assay on CASKI, in the assay on Es-2, in the assay with HeLa and in the assay with Hek293T was “inactive” throughout. Also, the Potency entry in the assay with JEG-3, in the assay with OV90, in the assay with PA-1, in the assay with Tov-21-G and with Tov112D was “inactive” throughout. The result with NIH3T3 was inactive. For the same molecule, the figures for the activity, negative = cell killing in assay [1] (setting [2]), in assay [1] (setting [3]) and in [1] (setting [4]) were 1.71%, 0.479% and 3.06%, respectively.

On to `CN(C)C/C=C(/c1ccc(Br)cc1)c1cccnc1`, for which the Potency entry in the assay with MCC-13, in the assay on MCC-26, in the assay with MKL-1, in the assay with MKL-2, with UISO and in the assay on WaGa was “inactive” in each case. Moreover, the Potency entry in the assay on C33A, in the assay on CAOV3, in the assay with CASKI, in the assay on Hek293T, in the assay with JEG-3 and in the assay with OV90 was “inactive” each time. The Potency entry in the assay with PA-1, with SKOV3, in the assay with Tov-21-G and in the assay with Tov112D was “inactive” each time. The result in the assay on NIH3T3 was inactive. Also, in assay [1] (setting [2]), the activity, negative = cell killing is -23%. In addition, the Potency in assay [1] (tumour line A) was 31.6 µM (active).

As to `CC(C)NNC(=O)c1ccncc1`, the Potency result with MCC-13, with MCC-26, in the assay on MKL-1, with MKL-2, in the assay on UISO and in the assay on WaGa was “inactive” in each case. Moreover, the Potency result in the assay on C33A, with CAOV3, in the assay on CASKI, in the assay on Es-2, in the assay with HeLa and in the assay on Hek293T was “inactive” each time. The Potency entry in the assay with JEG-3, with OV90, in the assay with PA-1, in the assay on SKOV3, in the assay on Tov-21-G and in the assay on Tov112D was “inactive” throughout. Besides, the outcome in the assay on NIH3T3 was inactive. In addition, the activity, negative = cell killing in assay [1] (setting [2]) was -11.9%; in assay [1] (setting [3]) it was -16.2%; in assay [1] (setting [4]), -23.6%.

Regarding `Cc1cccc(C)c1NC(=O)C(C)N` (configuration not stated), the Potency entry in the assay with MCC-13, in the assay with MCC-26, in the assay on MKL-1, in the assay with MKL-2, in the assay on UISO and in the assay with WaGa was “inactive” throughout. The Potency result with C33A, in the assay with CAOV3, in the assay with CASKI, with Es-2, with HeLa and in the assay with Hek293T was “inactive” each time. The Potency entry in the assay on JEG-3, in the assay with OV90, in the assay on PA-1, in the assay with SKOV3, with Tov-21-G and with Tov112D was “inactive” each time. Moreover, the activity, negative = cell killing in assay [1] (at 20 µM (top of the series), tumour line C) was 6.4%; in [1] (at 21.2 µM (top of the series), tumour line B) it was -16.9%; in assay [1] (at 21.2 µM (top of the series), tumour line D) it was 1.82%.

As for `COc1ccc(CN(CCN(C)C)c2ccccn2)cc1`, the Potency result in the assay on MCC-13, in the assay on MCC-26, with MKL-1, in the assay on MKL-2, with UISO and in the assay with WaGa was “inactive” each time. Further, the Potency entry with C33A, with CAOV3, with CASKI, in the assay with Es-2, with HeLa and with Hek293T was “inactive” each time. Moreover, the Potency result in the assay on JEG-3, in the assay with OV90, in the assay on PA-1, with SKOV3, in the assay on Tov-21-G and in the assay with Tov112D was “inactive” each time. Further, the activity, negative = cell killing is -3.6% in assay [1] (setting [2]) and -2.37% in assay [1] (setting [4]). Besides, the Potency in assay [1] (tumour line A) is 35.5 µM (active).
